Among all 310,000 compounds or so, about 14,000 (4.5%) showed an effect of 50% or more. The effect is printed as a negative number. The list comes from a sample in which strong results are over-represented; it also holds similar structures and randomly drawn compounds.
What follows are molecules tested against human ether-à-go-go-related gene (hERG) potassium channel (human, UniProt Q12809) (assay: primary screen, population patch clamp on CHO cells stably expressing hERG; higher = less effect of the substance).
human ether-à-go-go-related gene (hERG) potassium channel, sequence (Q12809 whole entry, looked up): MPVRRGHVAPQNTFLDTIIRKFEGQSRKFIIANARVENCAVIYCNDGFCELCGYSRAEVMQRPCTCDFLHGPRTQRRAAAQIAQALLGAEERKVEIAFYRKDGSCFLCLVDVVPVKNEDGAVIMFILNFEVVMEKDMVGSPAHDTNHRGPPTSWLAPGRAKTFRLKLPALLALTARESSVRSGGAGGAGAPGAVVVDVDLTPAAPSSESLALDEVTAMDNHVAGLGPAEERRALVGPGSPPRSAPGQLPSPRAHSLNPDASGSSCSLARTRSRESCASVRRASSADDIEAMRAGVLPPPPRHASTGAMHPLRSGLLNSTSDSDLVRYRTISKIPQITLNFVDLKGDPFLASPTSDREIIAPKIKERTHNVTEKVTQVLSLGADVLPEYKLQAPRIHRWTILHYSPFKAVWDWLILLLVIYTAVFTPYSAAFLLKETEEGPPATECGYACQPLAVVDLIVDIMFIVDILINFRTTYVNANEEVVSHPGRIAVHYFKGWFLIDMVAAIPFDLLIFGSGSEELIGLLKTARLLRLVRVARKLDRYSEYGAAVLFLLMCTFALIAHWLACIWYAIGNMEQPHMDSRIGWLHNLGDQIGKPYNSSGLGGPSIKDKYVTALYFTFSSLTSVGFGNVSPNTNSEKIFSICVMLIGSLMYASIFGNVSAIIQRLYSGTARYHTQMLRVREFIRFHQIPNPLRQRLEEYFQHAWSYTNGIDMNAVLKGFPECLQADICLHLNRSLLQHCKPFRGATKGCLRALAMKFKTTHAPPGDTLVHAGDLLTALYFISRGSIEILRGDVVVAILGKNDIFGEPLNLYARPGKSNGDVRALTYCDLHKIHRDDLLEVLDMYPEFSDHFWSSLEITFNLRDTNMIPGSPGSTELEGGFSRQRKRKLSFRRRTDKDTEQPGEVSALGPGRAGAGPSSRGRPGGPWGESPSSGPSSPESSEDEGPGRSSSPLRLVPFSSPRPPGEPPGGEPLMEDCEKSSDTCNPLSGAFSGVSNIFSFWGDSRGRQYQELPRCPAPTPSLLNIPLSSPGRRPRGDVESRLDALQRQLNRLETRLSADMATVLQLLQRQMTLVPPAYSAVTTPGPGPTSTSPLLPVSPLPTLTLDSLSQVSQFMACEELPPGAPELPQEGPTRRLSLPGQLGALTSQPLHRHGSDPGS
With O=C(c1cccnc1)N1CCN(c2ccccc2Cl)CC1 the “hERG current change (%, negative = inhibition) at 10uM” value was -18.5%.
With Cc1ccc(C)c(OC(C)C(=O)Nc2nccs2)c1 (stereo not drawn) the “hERG current change (%, negative = inhibition) at 10uM” value was 3.8%.
In the case of CCCn1nc(Oc2nc(NCC)nc(NCC)n2)ccc1=O, the “hERG current change (%, negative = inhibition) at 10uM” value is reported as 1.1%.
In the case of CN(C)c1ncc(CN2CCC(CO)(CCCc3ccccc3)CC2)s1, the “hERG current change (%, negative = inhibition) at 10uM” value is reported as -51.3%.
CSCCC(NS(=O)(=O)c1ccccc1)C(=O)OCc1cc(=O)oc2cc(O)ccc12 (stereo not drawn) was tested, and the “hERG current change (%, negative = inhibition) at 10uM” value was -57.3%.
CN(C)S(=O)(=O)c1cccc(COC(=O)Cc2c(F)cccc2Cl)c1 was tested, and the “hERG current change (%, negative = inhibition) at 10uM” value was 9.75%.
COc1ccccc1NC(=S)N1CCN(Cc2ccc3c(c2)OCO3)CC1 was tested, and the “hERG current change (%, negative = inhibition) at 10uM” value was -1.31%.
In the case of CCOCCCn1c(=NC(=O)c2ccc(OC)c(OC)c2)c(C#N)cc2c(=O)n3cccc(C)c3nc21, the “hERG current change (%, negative = inhibition) at 10uM” value is reported as -63.4%.
In the case of O=C(NCCCN1CCOCC1)c1ccc(CSCc2cccc(Cl)c2)o1, the “hERG current change (%, negative = inhibition) at 10uM” value is reported as -64.4%.
For CCC(=O)Nc1cccc(NC(=S)NC(=O)c2cccs2)c1, the “hERG current change (%, negative = inhibition) at 10uM” value was 3.59%.
CCOC(=O)c1[nH]c(Cc2[nH]c(C(=O)OCC)c(C)c2CCC(=O)OC)c(CCC(=O)OC)c1C was tested, and the “hERG current change (%, negative = inhibition) at 10uM” value was 3.71%.
In the case of COc1ccccc1N(C)S(=O)(=O)c1ccc(C(=O)OCC(=O)NCc2cccs2)cc1, the “hERG current change (%, negative = inhibition) at 10uM” value is reported as 5.35%.
CCCN(CCC)CCCNC(=S)Nc1ccc2nc(N3CCCC3)cc(C)c2c1 was tested, and the “hERG current change (%, negative = inhibition) at 10uM” value was -60.4%.
In the case of COc1ccc(N2CCN(CCCN)CC2)cc1, the “hERG current change (%, negative = inhibition) at 10uM” value is reported as 8.6%.
For Cc1ccc(OCc2nc(C#N)c(N3CCCCC3)o2)cc1, the “hERG current change (%, negative = inhibition) at 10uM” value was -4.24%.
In the case of CCOC(=O)c1ccc(NC(=O)C2CC(=O)N(c3ccc4c(c3)OCCO4)C2)cc1 (stereo not drawn), the “hERG current change (%, negative = inhibition) at 10uM” value is reported as 10.7%.
Cn1c(CO)c(-c2ccccc2)c2cc([N+](=O)[O-])ccc21 was tested, and the “hERG current change (%, negative = inhibition) at 10uM” value was 10.2%.
With O=C(CSc1nnc(-c2ccccc2)n1Cc1ccco1)NCc1ccc2c(c1)OCO2 the “hERG current change (%, negative = inhibition) at 10uM” value was -14.5%.
With CC(C)c1nc2sc3c(SCC(N)=O)ncnc3c2c2c1CCC2 the “hERG current change (%, negative = inhibition) at 10uM” value was 11.9%.
In the case of CC1CC(C)CN(S(=O)(=O)N2CCCC(C(=O)NC(C)c3ccccc3)C2)C1 (stereo not drawn), the “hERG current change (%, negative = inhibition) at 10uM” value is reported as 3.1%.
With O=C(COc1ccc(Cl)cc1)N1CCN(C(=O)c2cccs2)CC1 the “hERG current change (%, negative = inhibition) at 10uM” value was -74.5%.
With CCN1CCN(CC(O)COC(C)C)CC1.Cl (stereo not drawn) the “hERG current change (%, negative = inhibition) at 10uM” value was 2.08%.
In the case of CN(CC(=O)Nc1ccc(Cl)c(C(F)(F)F)c1)C(=O)CCN1C(=O)C2CCCCC2C1=O (stereo not drawn), the “hERG current change (%, negative = inhibition) at 10uM” value is reported as -50.2%.
In the case of COc1cccc(OCc2cc(C(=O)N3CCN(C)C(c4ccccc4)C3)no2)c1 (stereo not drawn), the “hERG current change (%, negative = inhibition) at 10uM” value is reported as -6.09%.
CCc1cc(C(=O)N2CCN(c3ccccn3)CC2)sc1C was tested, and the “hERG current change (%, negative = inhibition) at 10uM” value was -3.12%.
Cc1ccc(C(=O)N/C(=C\c2cccs2)C(=O)N2CCN(C)CC2)cc1C was tested, and the “hERG current change (%, negative = inhibition) at 10uM” value was -70.6%.
CCN(CC(=O)Nc1ccc(NC(C)=O)cc1)C(=O)CC1OC(=O)c2ccccc21 (stereo not drawn) was tested, and the “hERG current change (%, negative = inhibition) at 10uM” value was 5.6%.
With Cc1ccc2cc3cc(C(=O)NCCCN4CC(C)CC(C)C4)oc3nc2c1 (stereo not drawn) the “hERG current change (%, negative = inhibition) at 10uM” value was -62.9%.
In the case of COc1ccc(-n2cnnc2SCC(=O)NC2CCS(=O)(=O)C2)cc1 (stereo not drawn), the “hERG current change (%, negative = inhibition) at 10uM” value is reported as 8.52%.
With CC(NCc1ccc(Cl)cc1Cl)C(O)c1ccccc1.Cl (stereo not drawn) the “hERG current change (%, negative = inhibition) at 10uM” value was -26.6%.
CCOC(=O)c1nn(-c2ccccc2F)c(-c2ccccc2)c1C(=O)c1ccccc1 was tested, and the “hERG current change (%, negative = inhibition) at 10uM” value was 7.34%.
In the case of Cc1cccn2c(=O)c3cc(C(=O)NCc4ccco4)c(=N)n(C4CCCCC4)c3nc12, the “hERG current change (%, negative = inhibition) at 10uM” value is reported as -77.4%.
With O=C(Nc1cccc(-c2csc(Nc3ccccc3)n2)c1)c1ccccc1 the “hERG current change (%, negative = inhibition) at 10uM” value was 2.4%.
CC1(C)Cc2c(C#N)c(NCc3ccco3)nc(-c3ccco3)c2CO1 was tested, and the “hERG current change (%, negative = inhibition) at 10uM” value was -8.94%.
In the case of CN1C(=O)OC(C)(CCc2ccccc2)C1(C)O (stereo not drawn), the “hERG current change (%, negative = inhibition) at 10uM” value is reported as 11.5%.
CNC(=O)c1c(N)sc2c1CCCCC2 was tested, and the “hERG current change (%, negative = inhibition) at 10uM” value was -3.16%.
For Cc1ccc(S(=O)(=O)N2CCCCC2C(=O)N2CCN(C)CC2)cc1 (stereo not drawn), the “hERG current change (%, negative = inhibition) at 10uM” value was 18.1%.
With CC(=O)c1c(C)[n+]([O-])c2ccc3c(non3O)c12 the “hERG current change (%, negative = inhibition) at 10uM” value was 13.6%.
For CCn1cc(C(=O)NCCc2ccccc2)c(=O)c2cc(S(=O)(=O)N(C)C)ccc21, the “hERG current change (%, negative = inhibition) at 10uM” value was 7.05%.
With COc1cccc(CN2C(=O)CCC2(C)C(=O)NC2CCCCCC2)c1 (stereo not drawn) the “hERG current change (%, negative = inhibition) at 10uM” value was -11.7%.
In the case of COC(=O)c1ccc(N=C2SCC(=O)N2C)cc1, the “hERG current change (%, negative = inhibition) at 10uM” value is reported as 14.3%.
For COc1ccc(C(=O)COC(=O)c2ccc3c(c2)OCO3)c(OC)c1, the “hERG current change (%, negative = inhibition) at 10uM” value was -16.9%.
With Br.Cn1c(=N)n(CC(=O)O)c2ccccc21 the “hERG current change (%, negative = inhibition) at 10uM” value was -5.99%.
CC(C)C[C@H](NC(=O)c1cc2cc(Cl)ccc2n1C)C(=O)N1CCC(C(=O)O)CC1 was tested, and the “hERG current change (%, negative = inhibition) at 10uM” value was 13.5%.
With Cc1nc([N+](=O)[O-])c(N2CCN(Cc3ccccc3)CC2)n1Cc1ccccc1 the “hERG current change (%, negative = inhibition) at 10uM” value was -64.3%.
For CCN1/C(=C2\C(=O)N(C)C(=S)N2C)C=Cc2cc(C)ccc21, the “hERG current change (%, negative = inhibition) at 10uM” value was -33.4%.
With CCCCCc1c(O)nc(SCCN(CC)CC)[nH]c1=O.Cl the “hERG current change (%, negative = inhibition) at 10uM” value was 9.87%.
With CCn1c(SCC(=O)c2ccc(Cl)cc2)nnc1-c1cccs1 the “hERG current change (%, negative = inhibition) at 10uM” value was -10.8%.
With CS(=O)(=O)N(CC(=O)Nc1ccccc1C(=O)NCc1ccco1)c1ccc2c(c1)OCCO2 the “hERG current change (%, negative = inhibition) at 10uM” value was -5.03%.
For CCOC(=O)N1CCC(N2CCCC(C(=O)c3cc(C)c(OC)c(C)c3)C2)CC1 (stereo not drawn), the “hERG current change (%, negative = inhibition) at 10uM” value was -57.3%.
For CC(=O)N1c2ccc(S(=O)(=O)N3CCC(C(=O)Nc4cccc(C(F)(F)F)c4)CC3)cc2CC1C (stereo not drawn), the “hERG current change (%, negative = inhibition) at 10uM” value was 11.7%.
For O=C(Nc1nc(-c2ccc(F)cc2)cs1)C1CCCO1 (stereo not drawn), the “hERG current change (%, negative = inhibition) at 10uM” value was -6.67%.
For COc1ccc(Cl)cc1NC(=O)CN(C)C(=O)c1cccc(-n2cnnn2)c1, the “hERG current change (%, negative = inhibition) at 10uM” value was -53.6%.
With CCOc1ccc(S(=O)(=O)N2CCCCC2)cc1NC(=O)CSCc1c(C)noc1C the “hERG current change (%, negative = inhibition) at 10uM” value was -39.5%.
For O=C(N/C(=C\c1ccccc1)C(=O)N1CCOCC1)c1ccccc1Br, the “hERG current change (%, negative = inhibition) at 10uM” value was 17.9%.
For CNC(=S)N/N=C(\C)c1ccc2c(c1)OCCO2, the “hERG current change (%, negative = inhibition) at 10uM” value was 9.21%.
With CCc1ccc(OC(=O)c2cccnc2)cc1 the “hERG current change (%, negative = inhibition) at 10uM” value was 21.6%.
For COCCn1c(SCC(=O)N(C)c2c(N)n(Cc3ccccc3)c(=O)[nH]c2=O)nnc1-c1cccc(C)c1, the “hERG current change (%, negative = inhibition) at 10uM” value was 24.7%.
With Cc1ccc(OCC(=O)NCCN2CCN(C(=O)COc3ccc(C)cc3)CC2)cc1 the “hERG current change (%, negative = inhibition) at 10uM” value was -65.9%.
For COc1ccc(N(C2=NCCCS2)S(=O)(=O)c2ccc(C(C)(C)C)cc2)cc1, the “hERG current change (%, negative = inhibition) at 10uM” value was 0.221%.
For Cc1ccc(C(CNS(=O)(=O)c2ccc([N+](=O)[O-])cc2)N2CCN(C)CC2)cc1 (stereo not drawn), the “hERG current change (%, negative = inhibition) at 10uM” value was -66.8%.
In the case of CCOC(=O)Cc1c(C)nc2c(-c3ccccc3OC)c(C)nn2c1C, the “hERG current change (%, negative = inhibition) at 10uM” value is reported as -22.7%.
For CCOC(=O)c1ccc(NC(=O)CC2C(=O)N(c3ccccc3)C(=O)N2CCCOC)cc1 (stereo not drawn), the “hERG current change (%, negative = inhibition) at 10uM” value was -4.49%.
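Further: peak tail current of the secondary pulse compared with the same well before compound.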
